Of roughly 8,800 targets only a part is listed; those with a hit were picked by preference. About 0.5% of all pairs of compound and target were hits. Unmarked numbers belong to inactive results.

Chain of UniProt Q9UPW6 (Q9UPW6 whole entry, looked up): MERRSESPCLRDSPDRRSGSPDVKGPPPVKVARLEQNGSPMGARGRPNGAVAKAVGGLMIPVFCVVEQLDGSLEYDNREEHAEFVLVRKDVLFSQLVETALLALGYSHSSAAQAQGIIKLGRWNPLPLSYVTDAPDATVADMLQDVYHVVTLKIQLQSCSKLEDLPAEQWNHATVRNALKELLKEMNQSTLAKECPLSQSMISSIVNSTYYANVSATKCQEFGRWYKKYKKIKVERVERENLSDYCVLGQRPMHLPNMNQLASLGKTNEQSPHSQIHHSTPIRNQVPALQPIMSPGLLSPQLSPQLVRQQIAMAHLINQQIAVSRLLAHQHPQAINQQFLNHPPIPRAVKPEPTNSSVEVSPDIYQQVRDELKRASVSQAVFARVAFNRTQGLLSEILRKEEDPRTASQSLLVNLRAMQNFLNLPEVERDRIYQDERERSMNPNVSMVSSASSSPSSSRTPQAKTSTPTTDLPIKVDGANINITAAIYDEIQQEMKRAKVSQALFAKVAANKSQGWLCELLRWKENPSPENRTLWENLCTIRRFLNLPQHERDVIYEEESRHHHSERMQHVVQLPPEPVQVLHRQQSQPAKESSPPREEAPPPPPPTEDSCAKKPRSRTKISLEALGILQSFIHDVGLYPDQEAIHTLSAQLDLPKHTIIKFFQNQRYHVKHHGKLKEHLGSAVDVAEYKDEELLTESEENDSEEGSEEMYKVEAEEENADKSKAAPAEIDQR
Chain of UniProt Q92698 (Q92698 whole entry, looked up): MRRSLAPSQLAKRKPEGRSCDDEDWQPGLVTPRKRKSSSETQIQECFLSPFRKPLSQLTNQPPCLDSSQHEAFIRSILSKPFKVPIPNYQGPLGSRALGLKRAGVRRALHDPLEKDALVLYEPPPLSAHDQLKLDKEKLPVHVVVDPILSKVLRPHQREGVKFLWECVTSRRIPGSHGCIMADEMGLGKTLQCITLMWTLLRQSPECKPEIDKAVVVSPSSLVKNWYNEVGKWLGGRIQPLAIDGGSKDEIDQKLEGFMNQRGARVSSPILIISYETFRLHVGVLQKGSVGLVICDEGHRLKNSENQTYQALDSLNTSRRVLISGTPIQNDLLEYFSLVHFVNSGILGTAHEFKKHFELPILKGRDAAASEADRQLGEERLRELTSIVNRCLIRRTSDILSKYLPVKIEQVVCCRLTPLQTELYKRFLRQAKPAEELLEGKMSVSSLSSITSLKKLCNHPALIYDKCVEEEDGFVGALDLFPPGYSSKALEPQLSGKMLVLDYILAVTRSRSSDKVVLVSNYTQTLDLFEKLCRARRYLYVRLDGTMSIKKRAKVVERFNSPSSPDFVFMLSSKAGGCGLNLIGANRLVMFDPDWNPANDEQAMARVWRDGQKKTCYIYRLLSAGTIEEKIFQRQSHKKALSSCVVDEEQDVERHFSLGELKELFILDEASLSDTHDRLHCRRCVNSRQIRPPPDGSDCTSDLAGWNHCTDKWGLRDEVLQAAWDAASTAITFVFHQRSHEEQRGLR
Chain of UniProt Q86X10 (Q86X10 whole entry, looked up): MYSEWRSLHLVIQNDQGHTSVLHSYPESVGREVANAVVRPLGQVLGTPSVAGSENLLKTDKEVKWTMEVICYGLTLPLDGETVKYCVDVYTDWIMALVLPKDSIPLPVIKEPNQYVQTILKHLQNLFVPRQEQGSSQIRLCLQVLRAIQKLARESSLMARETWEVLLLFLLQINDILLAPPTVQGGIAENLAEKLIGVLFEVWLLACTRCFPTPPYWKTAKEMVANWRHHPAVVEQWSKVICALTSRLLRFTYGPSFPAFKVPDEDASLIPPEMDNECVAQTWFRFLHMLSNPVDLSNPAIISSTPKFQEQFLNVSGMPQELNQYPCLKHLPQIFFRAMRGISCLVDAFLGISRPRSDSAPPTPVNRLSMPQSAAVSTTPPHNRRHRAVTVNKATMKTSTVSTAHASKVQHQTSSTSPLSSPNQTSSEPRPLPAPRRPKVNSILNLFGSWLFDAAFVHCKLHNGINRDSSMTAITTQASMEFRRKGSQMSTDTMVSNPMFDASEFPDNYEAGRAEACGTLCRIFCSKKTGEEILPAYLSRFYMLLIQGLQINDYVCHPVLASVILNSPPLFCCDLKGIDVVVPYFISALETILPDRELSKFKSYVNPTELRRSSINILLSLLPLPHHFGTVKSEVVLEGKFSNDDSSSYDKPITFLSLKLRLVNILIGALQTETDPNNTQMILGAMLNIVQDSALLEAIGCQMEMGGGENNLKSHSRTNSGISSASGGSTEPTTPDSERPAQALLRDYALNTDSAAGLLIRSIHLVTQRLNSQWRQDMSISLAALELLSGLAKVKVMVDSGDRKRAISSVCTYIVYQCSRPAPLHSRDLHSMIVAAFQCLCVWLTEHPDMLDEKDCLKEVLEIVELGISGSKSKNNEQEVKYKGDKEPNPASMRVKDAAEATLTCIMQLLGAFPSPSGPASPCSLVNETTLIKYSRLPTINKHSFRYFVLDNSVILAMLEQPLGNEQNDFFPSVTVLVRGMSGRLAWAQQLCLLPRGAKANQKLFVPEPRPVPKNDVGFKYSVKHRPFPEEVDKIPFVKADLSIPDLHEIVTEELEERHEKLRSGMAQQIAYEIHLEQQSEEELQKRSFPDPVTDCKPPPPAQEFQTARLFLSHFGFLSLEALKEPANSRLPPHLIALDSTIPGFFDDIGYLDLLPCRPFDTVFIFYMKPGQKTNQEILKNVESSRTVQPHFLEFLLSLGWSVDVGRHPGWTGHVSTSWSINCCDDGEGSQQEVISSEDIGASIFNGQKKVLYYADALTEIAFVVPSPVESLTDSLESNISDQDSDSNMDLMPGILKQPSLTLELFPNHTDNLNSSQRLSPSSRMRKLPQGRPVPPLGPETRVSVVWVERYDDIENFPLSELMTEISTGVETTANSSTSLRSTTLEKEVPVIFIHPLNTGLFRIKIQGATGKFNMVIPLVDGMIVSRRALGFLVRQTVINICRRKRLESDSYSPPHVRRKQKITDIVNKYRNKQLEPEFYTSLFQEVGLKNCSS
Chain of UniProt Q9Y4B4 (Q9Y4B4 whole entry, looked up): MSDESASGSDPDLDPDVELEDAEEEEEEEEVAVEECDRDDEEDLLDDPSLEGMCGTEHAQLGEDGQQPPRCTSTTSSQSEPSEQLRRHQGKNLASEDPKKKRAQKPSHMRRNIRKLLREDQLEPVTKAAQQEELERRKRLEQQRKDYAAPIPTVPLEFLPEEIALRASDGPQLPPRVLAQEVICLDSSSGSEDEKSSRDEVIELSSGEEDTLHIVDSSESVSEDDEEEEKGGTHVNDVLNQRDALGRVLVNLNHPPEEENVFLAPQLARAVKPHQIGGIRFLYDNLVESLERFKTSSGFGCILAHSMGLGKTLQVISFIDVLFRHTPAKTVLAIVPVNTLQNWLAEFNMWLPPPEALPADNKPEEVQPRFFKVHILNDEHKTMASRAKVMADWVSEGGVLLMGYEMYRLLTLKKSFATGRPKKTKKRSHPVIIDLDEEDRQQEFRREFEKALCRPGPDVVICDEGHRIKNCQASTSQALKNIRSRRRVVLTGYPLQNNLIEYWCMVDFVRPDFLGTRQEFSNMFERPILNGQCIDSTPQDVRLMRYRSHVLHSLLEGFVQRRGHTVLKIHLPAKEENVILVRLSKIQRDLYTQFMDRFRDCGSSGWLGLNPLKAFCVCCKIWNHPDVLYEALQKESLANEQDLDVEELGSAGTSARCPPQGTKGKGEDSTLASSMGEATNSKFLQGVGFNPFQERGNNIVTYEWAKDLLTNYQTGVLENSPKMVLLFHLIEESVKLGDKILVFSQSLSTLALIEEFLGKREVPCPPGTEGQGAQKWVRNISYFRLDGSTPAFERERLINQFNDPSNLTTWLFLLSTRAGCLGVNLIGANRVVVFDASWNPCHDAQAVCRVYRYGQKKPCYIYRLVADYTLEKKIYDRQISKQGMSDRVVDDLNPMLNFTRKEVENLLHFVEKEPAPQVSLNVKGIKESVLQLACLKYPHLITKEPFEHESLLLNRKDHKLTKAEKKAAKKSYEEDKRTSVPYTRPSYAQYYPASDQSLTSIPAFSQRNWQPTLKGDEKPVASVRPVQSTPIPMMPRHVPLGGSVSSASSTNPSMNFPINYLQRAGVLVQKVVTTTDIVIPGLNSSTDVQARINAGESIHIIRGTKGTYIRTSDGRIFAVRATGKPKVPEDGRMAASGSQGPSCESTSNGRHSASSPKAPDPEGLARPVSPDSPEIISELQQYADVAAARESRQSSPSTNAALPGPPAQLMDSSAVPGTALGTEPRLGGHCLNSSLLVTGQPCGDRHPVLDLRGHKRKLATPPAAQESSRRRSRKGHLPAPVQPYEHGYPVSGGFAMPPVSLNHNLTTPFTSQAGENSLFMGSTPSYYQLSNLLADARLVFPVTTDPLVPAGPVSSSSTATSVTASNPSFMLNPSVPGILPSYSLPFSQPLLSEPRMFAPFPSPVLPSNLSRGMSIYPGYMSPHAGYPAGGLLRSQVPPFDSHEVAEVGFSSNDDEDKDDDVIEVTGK
Chain of UniProt Q96LT9 (Q96LT9 whole entry, looked up): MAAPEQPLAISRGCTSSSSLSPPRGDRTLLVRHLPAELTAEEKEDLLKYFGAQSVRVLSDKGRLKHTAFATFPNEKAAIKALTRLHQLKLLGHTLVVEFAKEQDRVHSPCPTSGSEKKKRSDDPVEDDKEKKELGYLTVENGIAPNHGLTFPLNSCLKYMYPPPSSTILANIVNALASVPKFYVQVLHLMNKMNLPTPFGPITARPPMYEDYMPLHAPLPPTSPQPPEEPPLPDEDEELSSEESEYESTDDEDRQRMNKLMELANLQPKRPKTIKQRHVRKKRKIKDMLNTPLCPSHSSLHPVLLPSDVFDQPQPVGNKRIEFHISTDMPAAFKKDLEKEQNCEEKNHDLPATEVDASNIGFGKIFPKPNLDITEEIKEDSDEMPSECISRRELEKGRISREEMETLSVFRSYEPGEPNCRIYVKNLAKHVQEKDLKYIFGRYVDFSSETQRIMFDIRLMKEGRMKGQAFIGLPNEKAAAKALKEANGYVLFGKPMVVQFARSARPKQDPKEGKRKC

Compound in the experiment: c1ccc([C@@H]2C[C@H]2NC2CCNCC2)cc1
In words: log2 fold change, soluble protein after heating vs DMSO (PISA); higher = thermal stabilisation; K562 lysate, 10 uM; active = over 0.2 and 3.5 SD of the protein, either way, in both replicates (recomputed). A digest of the protocol:
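Following dounce homogenisation of K562 pellets in PBS pH 7.4 with 1 mM MgCl2, crude extract at 1 mg/mL protein was incubated for 30 min with 10 μM compound. Aliquots were then heated for 3 min over 48°C-58°C and pooled, NP-40 was added to 0.5% at 4°C, and soluble protein was recovered as the supernatant at 21,000xg for 90 min. Channel-sum-equalised TMTpro 16plex LC-MS/MS quantified this protein. Each value, from duplicates, is a log-two fold change in thermal stability relative to solvent controls.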
Regarding RALA (UniProt P11233), the log2 fold change is -0.225.

As for RPS6KA3 (UniProt P51812), the log2 fold change was -0.061.

In the case of S100A6 (UniProt P06703), the log2 fold change is 0.104.

Turning to SEMA4G isoform 2 (UniProt Q9NTN9), the log2 fold change was 0.066.

RPS6KA5 (UniProt O75582): the log2 fold change is -0.017.

As to RNPC3 (UniProt Q96LT9), the log2 fold change is -0.034.

As to RXRA (UniProt P19793), the log2 fold change was -0.149.

Consider RUFY2 isoform 1 (UniProt Q8WXA3), for which the log2 fold change is -0.111.

For RNF17 (UniProt Q9BXT8), the log2 fold change is 0.451.

Turning to SCNM1 (UniProt Q9BWG6), the log2 fold change is 0.014.

As to RETREG2 (UniProt Q8NC44), the log2 fold change was 0.004.

Regarding RAD54L (UniProt Q92698), the log2 fold change is -1.06 (active).

With RALGAPB isoform 3 (UniProt Q86X10), the log2 fold change is 0.153.

On to RHOU (UniProt Q7L0Q8), for which the log2 fold change is -0.015.

For RAB21 (UniProt Q9UL25), the log2 fold change is 0.127.

As for RYR1 (UniProt P21817), the log2 fold change was -0.055.

RNF2 (UniProt Q99496): the log2 fold change is 0.343.

With RNASEH1 (UniProt O60930), the log2 fold change is 0.11.

Regarding SERAC1 (UniProt Q96JX3), the log2 fold change was 0.065.

As for RDH11 (UniProt Q8TC12), the log2 fold change is -0.085.

In the case of RAD54L2 (UniProt Q9Y4B4), the log2 fold change was 0.147.

As for SEC62 (UniProt Q99442), the log2 fold change was -0.023.

Regarding RNF24 isoform 2 (UniProt Q9Y225), the log2 fold change was -0.115.

For RBM45 (UniProt Q8IUH3), the log2 fold change is -0.026.

RARS (UniProt P54136): the log2 fold change was 0.091.

For SATB2 (UniProt Q9UPW6), the log2 fold change was -0.045.

RNF170 (UniProt Q96K19): the log2 fold change is -0.026.

Consider SCCPDH (UniProt Q8NBX0), for which the log2 fold change was -0.164.

Turning to RHBDD1 (UniProt Q8TEB9), the log2 fold change was 0.039.

As for SCML2 (UniProt Q9UQR0), the log2 fold change was 0.02.

These data come from the supplement of paper PMC10849652.
